Assay results reported in PubChem BioAssay (Tox21).
Inconclusive results are not listed. A number with no mark means an inactive call. The source made the active and inactive calls. Calls follow the shape of the dose curve; as a rule, active = well fitted cell-killing curve with a large enough effect in the repeat runs; inconclusive = weak or mixed curves, or effect the other way; inactive = flat fitted curve, though single readings scatter.

Experiment: Nuclear factor erythroid 2-related factor 2/antioxidant responsive element (Nrf2/ARE) small molecule agonists: qHTS cell viability counter screen in human keratinocytes (AID 1919968); also: nearly all actives have a fitted effect of over 55% in size
Settings: KeratinoSens HaCaT ARE cells viability, CellTiter-Fluor, 24 h; series mostly up to 92.4 µM; activity change, negative = cytotoxicity: at the top concentration
Outline: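 Viability counter-screen: KeratinoSens reporter cells, DMSO-delivered compounds, 23 h at 37 C, CellTiter-Fluor fluorescence.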
% is scaled to controls: 0 for no effect and ±100 for the full control effect; potency is read from the fitted curve at half-maximal effect.

Going from `CCCOc1ccc(S(=O)(=O)N2CCN(CC)CC2)cc1-c1nc2c(CC)n(Cc3ccccn3)nc2c(=O)[nH]1` to `O=C(NS(=O)(=O)/C=C/c1cccs1)c1ccc(F)cc1Br`, the “activity change, negative = cytotoxicity” value rises from -2.65% to 2.28%.

Going from `COc1cc(Cl)c(OC)cc1N` to `CC(C)OC(=O)c1ccccc1C(=O)OC(C)C`, the “activity change, negative = cytotoxicity” value falls from -0.145% to -1.1%.

Compared with `Oc1ccccc1F`, `CCOC(=O)CC(=O)c1ccccc1` is lower in “activity change, negative = cytotoxicity” value: 6.02% for the first, -6.85% for the second.

Compared with `NCCCN1CCOCC1`, `C=CC(=C)CCCC(C)(C)OC(C)=O` is higher in “activity change, negative = cytotoxicity” value: -8.97% for the first, -1.83% for the second.

Going from `O=C(O)c1ccc2cc(C(=O)O)ccc2c1` to `OCCc1ccncc1`, the “activity change, negative = cytotoxicity” value falls from 0.884% to -0.0441%.

Going from `N#CCCNCCC#N` to `CC(CC=O)CCCC(C)(C)O` (centres undefined), the “activity change, negative = cytotoxicity” value rises from 0.482% to 10.4%.

In the case of `C=CCOC(=O)COCCC(C)C`, the “activity change, negative = cytotoxicity” value is reported as -0.417%.

Going from `CC1CC(OC(=O)C(O)c2ccccc2)CC(C)(C)N1C` (centres undefined) to `CN1CCC(=C2c3ccccc3CCc3cccnc32)CC1`, the “activity change, negative = cytotoxicity” value falls from 7.55% [at 42.5 µM] to -14.8% [at 42.5 µM].

Going from `CC(=O)N[C@@H](CCC(=O)O)C(=O)O` to `CCO[C@H](Cc1ccc(OCCc2ccc(OS(C)(=O)=O)cc2)cc1)C(=O)O`, the “activity change, negative = cytotoxicity” value falls from 5.27% [at 42.5 µM] to -6.48% [at 42.5 µM].

Going from `CC(=O)OCC(=O)[C@H]1CC[C@H]2[C@@H]3CCC4=CC(=O)CC[C@]4(C)[C@H]3CC[C@]12C` to `CN1C(CSCC(F)(F)F)Nc2cc(Cl)c(S(N)(=O)=O)cc2S1(=O)=O` (centres undefined), the “activity change, negative = cytotoxicity” value falls from 3.77% [at 42.5 µM] to -9.83% [at 42.5 µM].

First: CCOc1ccc2nc(S(N)(=O)=O)sc2c1
Second: CCOc1ccccc1OCCN[C@H](C)Cc1ccc(OC)c(S(N)(=O)=O)c1
The “activity change, negative = cytotoxicity” value of the first is higher: 1.49% [at 42.5 µM] for the first, -8.24% [at 42.5 µM] for the second.

First: O=c1cc(O)c(Cl)c[nH]1
Second: COc1ccc(/C=N/NC(=O)c2ccncc2)cc1OC
The “activity change, negative = cytotoxicity” value of the first is lower: 0.15% [at 42.5 µM] for the first, 5.14% [at 42.5 µM] for the second.

In the case of `CCCCCCC(C)Nc1ccc(Nc2ccccc2)cc1` (centres undefined), the Potency is reported as 48.6 µM (active).
